Experimental data taken from PubChem BioAssay (EPA / NIEHS).
Results filed as inconclusive are left out. Active and inactive are the calls of the source. The calls were made as follows: active = hit-call score of the fitted dose curve at least 0.9, where 1 is the maximum; inconclusive = response in the unintended direction; inactive = score below 0.9.

read-out: xenobiotic metabolism (CYP1A1), CYP1A1 (gene 1543); test: CLD_CYP1A1_48hr: CellzDirect (CLD) Gene Expression Assay for xenobiotic metabolism (CYP1A1) at 48 hours (AID 2283705)
Description: CLD_48hr is a cell-based, multiplexed-readout assay that uses hepatocyte, a human liver primary cell, with measurements taken at 48 hours after chemical dosing in a 96-well plate.CLD_CYP1A1_48hr is one of 16 assay component(s) measured or calculated from the CLD_48hr assay. It is designed to make measurements of mRNA induction, a form of inducible reporter, as detected with chemiluminescence signals by Quantitative Nuclease Protection Assay (qNPA) technology.Data from the assay component CLD_CYP1A1_48hr was analyzed at the endpoint, CLD_CYP1A1_48hr, in the positive analysis fitting direction relative to DMSO as the negative control and baseline of activity. Using a type of inducible reporter, gain-of-signal activity can be used to understand changes in the reporter gene as they relate to the gene CYP1A1. Furthermore, this assay endpoint can be referred to as a primary readout. To generalize the intended target to other relatable targets, this assay endpoint is annotated to the cyp intended target family, where subfamily is xenobiotic metabolism.
Human hepatocyte cultures were treated daily for two consecutive days with fresh dosing solutions containing appropriate concentrations of the 320 ToxCast chemicals (chemical identities were blinded to CellzDirect and other ToxCast collaborators), vehicle control (0.2% DMSO), and positive control inducers as summarized in Table 1. Due to the large number of treatment groups and chemicals examined, the ToxCast chemicals were divided into two groups (spanning two independent cultures of hepatocytes from separate donor preparations (Hu778: ToxCast plates 1 and 2; Hu776: ToxCast plates 3 and 4). Each preparation of human hepatocyte cultures was treated with respective vehicle control, medium only control, set of six positive controls/reference chemicals for the five hepatic receptor pathways, and a subset of eight of the ToxCast chemicals (indoxacarb, pyrithiobac-sodium, norflurazon, cyhalofop-butyl, methomyl, thiram, acetochlor, and propiconazole). These replicate data, coupled with internal replicates designed within the blinded ToxCast chemical library, provided additional data to evaluate interindividual differences between hepatocyte preparations and their potential impact on chemical profiles.Cell morphology and integrity were evaluated using phase-contrast microscopy as an indicator of hepatocyte cell health (Tyson & Green, 1987). Cultures for each treatment group (i.e., media, vehicle [0.2% DMSO], positive control inducers [multiple concentrations], and the ToxCast chemicals [multiple concentrations]) were observed and cell morphology was assessed relative to vehicle control cultures at each harvest time point (0, 6, 24, or 48 h). […] Images were evaluated at the conclusion of the study to assess changes in cell integrity and account for the effects of chemical exposure on uncharacteristic changes in concentration-dependent gene expression profiles. The results from these determinations of apparent cytotoxicity were annotated (yes/no) alongside the corresponding qNPA data for reference.At the conclusion of each treatment period, hepatocyte cultures (96-well) were washed with 1 volume of HBSS, lysed by addition of 25 ul ArrayPlate lysis buffer (HTG, Tucson, AZ), and 70 ul/well of Denaturation Oil, denatured by incubation at 95C for 10 min, and frozen at approximately -70C until analysis by nuclease protection assay (qNPA) (Roberts et al., 2007). For qNPA analysis, cell lysates were thawed at 50C for approximately 30 min, qNPA probes were added, and samples were incubated at 95C for 10 min to begin the detection process by denaturing the target RNA, dissociating the duplexes and secondary structure hybridization. At the conclusion of the hybridization period, S1 nuclease reagent was added to each sample to digest all nonprotected nucleotides at 50C for 60-90 min. […]

SMILES	outcome	AC50
Clc1nc(Cl)nc(Nc2ccccc2Cl)n1	inactive	
COCC(C)N(C(=O)CCl)c1c(C)csc1C (stereo not given)	inactive	
COC(=O)NC(=S)Nc1ccccc1NC(=S)NC(=O)OC		3.32 µM (active)
CC(C)Nc1nc(Cl)nc(NC(C)C)n1	inactive	
CCN(CC)c1nc(C)cc(OP(=S)(OC)OC)n1		9.28 µM (active)
O=C(Nc1ccccc1-c1ccc(Cl)cc1)c1cccnc1Cl		20 µM (active)
CC(C)N1C(=O)c2ccccc2NS1(=O)=O	inactive	
CC1(C)CCC(=Cc2ccc(Cl)cc2)C1(O)Cn1cncn1 (stereo not given)		3.17 µM (active)
COC(=O)NS(=O)(=O)c1ccc(N)cc1	inactive	
COC(=O)N(C(=O)N1CO[C@@]2(C(=O)OC)Cc3cc(Cl)ccc3C2=N1)c1ccc(OC(F)(F)F)cc1		2.72 µM (active)
Cn1c(-c2ccccc2)cc(-c2ccccc2)[n+]1C	inactive	
COC(=O)c1c(C(F)F)nc(C(F)(F)F)c(C2=NCCS2)c1CC(C)C		8.66 µM (active)
CCOc1cc(C(C)(C)C)ccc1C1COC(c2c(F)cccc2F)=N1 (stereo not given)		30.3 µM (active)
C=CCOC(=O)C(C)(C)OC(=O)c1cc(-n2c(=O)cc(C(F)(F)F)n(C)c2=O)ccc1Cl	inactive	
CCCC(=NOCC)C1=C(O)CC(CC(C)SCC)CC1=O (stereo not given)	inactive	
CC1(C)C(C(=O)OC(C#N)c2cccc(Oc3ccccc3)c2)C1(C)C (stereo not given)	inactive	
COCc1cnc(C2=NC(C)(C(C)C)C(=O)N2)c(C(=O)O)c1 (stereo not given)	inactive	
CCNC(=O)NC(=O)C(C#N)=NOC	inactive	
CO/N=C(/C1=NOCCO1)c1ccccc1Oc1ncnc(Oc2ccccc2Cl)c1F		32.4 µM (active)
O=C1C2CC=CCC2C(=O)N1SC(Cl)(Cl)Cl (stereo not given)	inactive	

SMILES	outcome	AC50
CCN(CC)C(=O)C(C)Oc1cccc2ccccc12 (stereo not given)		27.9 µM (active)
O=P(O)(O)CCCl	inactive	
N#Cc1c(Cl)cccc1Cl	inactive	
C=C(C)CN(CC)c1c([N+](=O)[O-])cc(C(F)(F)F)cc1[N+](=O)[O-]	inactive	
Nc1c(Cl)c(Cl)nc(C(=O)O)c1Cl	inactive	
COc1cc(OC)nc(NC(=O)NS(=O)(=O)c2ncccc2OCC(F)(F)F)n1	inactive	
Clc1cccc(C(Cl)(Cl)Cl)n1		3.97 µM (active)
CNC(=O)Oc1cccc2ccccc12		3.57 µM (active)
CCCCC(C#N)(Cn1cncn1)c1ccc(Cl)cc1 (stereo not given)		35.1 µM (active)
CCC(C)n1c(=O)[nH]c(C)c(Br)c1=O (stereo not given)		8.72 µM (active)
O=C(O)c1c(Cl)ccc2cc(Cl)cnc12	inactive	
Cc1cc(C)nc(Nc2ccccc2)n1		3.97 µM (active)
CC(C)Oc1cccc(NC(=O)c2ccccc2C(F)(F)F)c1		36.6 µM (active)
CS(=O)(=O)c1cc(C(F)(F)F)ccc1C(=O)c1cnoc1C1CC1	inactive	
Cc1cnc(C2=NC(C)(C(C)C)C(=O)N2)c(C(=O)O)c1 (stereo not given)	inactive	
COCC(=O)N(c1c(C)cccc1C)C(C)C(=O)OC (stereo not given)	inactive	
Nc1cnn(-c2ccccc2)c(=O)c1Cl	inactive	
COc1cc(Cl)c(OC)cc1Cl		3.97 µM (active)
COP(=S)(OC)SCn1nnc2ccccc2c1=O		1.36 µM (active)
CC(C)N1C(=O)N(c2ccccc2)CSC1=NC(C)(C)C		33.6 µM (active)
